{"source": "the supplement of paper PMC8728848", "binders": {"B1": {"name": "Surfactant Protein D (Human); Neck + Carbohydrate Recognition Domain (NCRD) (Homo sapiens) (protein)", "chain": "MLLFLLSALVLLTQPLGYLEAEMKTYSHRTMPSACTLVMCSSVESGLPGRDRDGREGPRGEKGDPGLPGAAGQAGMPGQAGPVGPKGDNGSVGEPGPKGDTGPSGPPGPPGVPGPAGREGALGKQGNIGPQGKPGPKGEAGPKGEVGAPGMQGSAGARGLAGPKGERGVPGERGVPGNTGAAGSAGAMGPQGSPGARGPPGLKGDKGIPGDKGAKGESGLPDVASLRQQVEALQGQVQHLQAAFSQYKKVELFPNGQSVGEKIFKTAQFVKPFTEAQLLCTQAGGQLASPRSAAENAALQQLVVAKNEAAFLSMTDSKTEGKFTYPTGESLVYSNWAPGEPNDAGGSEDCVEIFTNGKWNDRACGEKRLVVCEF"}}, "experiment_in_all_cases": "glycan array binding signal (z-score within array); higher = stronger binding", "conditions_in_all_cases": "glycan notation: IUPAC condensed, linker removed; mutation: D325A", "key": {"[1]": {"target": "Fuc(a1-2)Gal(b1-3)GalNAc(b1-4)[Neu5Ac(a2-3)]Gal(b1-4)Glc", "method_in_brief": "(§1)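 Columns mapping to the same glycan were averaged after glycan names were converted to IUPAC-condensed notation. The data come from 3228 arrays in the Consortium for Functional Glycomics database, limited to those with an available protein sequence. Binding is reported as a within-array Z-score averaged across arrays of one protein sequence and across linkers.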"}, "[2]": {"target": "Fuc(a1-2)Gal(b1-3)GlcNAc", "method_in_brief": "as §1"}, "[3]": {"target": "Fuc(a1-2)Gal(b1-4)GlcNAc(b1-3)Gal(b1-4)GlcNAc", "method_in_brief": "as §1"}, "[4]": {"target": "Fuc(a1-2)[Gal(a1-3)]Gal(b1-4)Glc", "method_in_brief": "as §1"}, "[5]": {"target": "Fuc(a1-2)[GalNAc(b1-3)]Gal", "method_in_brief": "as §1"}, "[6]": {"target": "Fuc(a1-3)[Gal3S(b1-4)]Glc6S", "method_in_brief": "as §1"}, "[7]": {"target": "Fuc(a1-3)[Gal3S(b1-4)]GlcNAc", "method_in_brief": "as §1"}, "[8]": {"target": "Gal(a1-3)GalNAc", "method_in_brief": "as §1"}, "[9]": {"target": "Gal(b1-3)GlcNAc(b1-3)Gal(b1-4)GlcNAc", "method_in_brief": "as §1"}, "[10]": {"target": "Gal(b1-4)GlcNAc(b1-2)Man(a1-3)[Gal(b1-4)GlcNAc(b1-2)Man(a1-6)]Man(b1-4)GlcNAc(b1-4)GlcNAc", "method_in_brief": "as §1"}, "[11]": {"target": "Gal(b1-4)GlcNAc(b1-3)Gal(b1-3)GlcNAc", "method_in_brief": "as §1"}, "[12]": {"target": "Gal3S(b1-3)GalNAc", "method_in_brief": "as §1"}, "[13]": {"target": "Gal4S6S(b1-4)GlcNAc", "method_in_brief": "as §1"}, "[14]": {"target": "GlcA(b1-6)Gal", "method_in_brief": "as §1"}, "[15]": {"target": "GlcNAc(b1-4)Gal(b1-4)GlcNAc", "method_in_brief": "as §1"}, "[16]": {"target": "Man(a1-2)Man(a1-2)Man(a1-3)Man", "method_in_brief": "as §1"}, "[17]": {"target": "Man(a1-2)Man(a1-3)[Man(a1-2)Man(a1-6)]Man(a1-6)[Man(a1-2)Man(a1-2)Man(a1-3)]Man", "method_in_brief": "as §1"}, "[18]": {"target": "Man(a1-2)Man(a1-6)[Man(a1-3)]Man(a1-6)[Man(a1-2)Man(a1-2)Man(a1-3)]Man", "method_in_brief": "as §1"}, "[19]": {"target": "Man(a1-3)[Man(a1-6)]Man(a1-6)[Man(a1-2)Man(a1-3)]Man(b1-4)GlcNAc(b1-4)GlcNAc", "method_in_brief": "as §1"}, "[20]": {"target": "Man(a1-3)[Man(a1-6)]Man(a1-6)[Man(a1-3)]Man", "method_in_brief": "as §1"}, "[21]": {"target": "Neu5Gc(a2-3)Gal(b1-4)[Fuc(a1-3)]GlcNAc", "method_in_brief": "as §1"}}, "note": "Many of the other results were omitted from the sample, so the strongest signals are more common in it than they were.", "data": [{"binder": "B1", "values": [{"measurement": "glycan array binding signal (z-score)", "setting": "[1]", "value": -0.163}, {"measurement": "glycan array binding signal (z-score)", "setting": "[2]", "value": -0.276}, {"measurement": "glycan array binding signal (z-score)", "setting": "[3]", "value": -0.226}, {"measurement": "glycan array binding signal (z-score)", "setting": "[4]", "value": -0.272}, {"measurement": "glycan array binding signal (z-score)", "setting": "[5]", "value": -0.268}, {"measurement": "glycan array binding signal (z-score)", "setting": "[6]", "value": -0.246}, {"measurement": "glycan array binding signal (z-score)", "setting": "[7]", "value": -0.269}, {"measurement": "glycan array binding signal (z-score)", "setting": "[8]", "value": -0.164}, {"measurement": "glycan array binding signal (z-score)", "setting": "[9]", "value": -0.267}, {"measurement": "glycan array binding signal (z-score)", "setting": "[10]", "value": -0.273}, {"measurement": "glycan array binding signal (z-score)", "setting": "[11]", "value": -0.269}, {"measurement": "glycan array binding signal (z-score)", "setting": "[12]", "value": -0.274}, {"measurement": "glycan array binding signal (z-score)", "setting": "[13]", "value": -0.275}, {"measurement": "glycan array binding signal (z-score)", "setting": "[14]", "value": -0.26}, {"measurement": "glycan array binding signal (z-score)", "setting": "[15]", "value": -0.128}, {"measurement": "glycan array binding signal (z-score)", "setting": "[16]", "value": 5.67}, {"measurement": "glycan array binding signal (z-score)", "setting": "[17]", "value": 5.16}, {"measurement": "glycan array binding signal (z-score)", "setting": "[18]", "value": 4.8}, {"measurement": "glycan array binding signal (z-score)", "setting": "[19]", "value": 4.71}, {"measurement": "glycan array binding signal (z-score)", "setting": "[20]", "value": 4.73}, {"measurement": "glycan array binding signal (z-score)", "setting": "[21]", "value": -0.27}]}]}
